# Several values for one entry are separate records, joined by “and”; a condition that tells them apart may be missing. Equal entries are not always repeated. Some structures have more than one record in an assay (separate samples or runs), and their calls can disagree. Activity calls are given as the source filed them. How the source made its calls: active means hit-call score of the fitted dose curve at least 0.9, where 1 is the maximum; inactive means score below 0.9.
# Read-out: Vascular cell adhesion molecule 1 (VCAM1), VCAM1 (gene 7412)
# Assay: BSK_IMphg_VCAM1: BioMAP Diversity Plus: IMphg Assay for Vascular cell adhesion molecule 1 (VCAM1) Biomarker Activity (AID 2284286)
# Settings: primary human endothelial cells with macrophages
# Protocol: BSK_IMphg is a cell-based, multiplexed-readout assay that uses venular endothelial cells and macrophages, a human vascular primary cell, with measurements taken at 24 hours after chemical dosing in a microplate: 96-well plate.BSK_IMphg_VCAM1 is an assay component measured in the BSK_IMphg assay. It measures VCAM-1 antibody related to regulation of gene expression using ELISA technology.Data from the assay component BSK_IMphg_VCAM1 was analyzed at the endpoint, BSK_IMphg_VCAM1, in the positive analysis fitting direction relative to DMSO as the negative control and baseline of activity. Using a type of binding reporter, gain or loss-of-signal activity can be used to understand protein changes. To generalize the intended target to other relatable targets, this assay endpoint is annotated to the 'cell adhesion molecules' intended target family, where the subfamily is 'Immunoglobulin CAM'.
# The levels of cell surface (or secreted, indicated by the prefix "s") biomarker endpoints were measured by ELISA. Overt cytotoxicity to cells in confluent adherent cultures (all systems other than the BT system) was assessed by measuring total protein levels using sulforhodamine B (SRB) staining in parallel cultures at the time of biomarker measurements, indicated as SRB endpoints. For proliferation assays for adherent cell types, individual cell types are cultured at sub-confluence and relative cell numbers quantified by SRB staining at time points optimized for each system (48 h: 3C and CASM3C systems; 72 h: BT and HDF3CGF systems; 96 h: SAg system). SRB was performed by staining cells with 0.1% SRB after fixation with 10% TCA and reading wells at 560 nm.Viability and proliferation of PBMC (T cells) was quantified by Alamar Blue reduction for the SAg and BT systems. For PBMC viability (referred to as PBMC Cytotoxicity within the assay endpoint names), cells were plated (75,000/well in a 96-well plate) and then chemical samples added for 1 h before addition of activators, SEB and TSST-1 (20 ng/mL final concentration each). Cells were incubated for 90 h. Then, Alamar Blue (20 uL/well) (Invitrogen, Cat DAL1100) was added for 6 h, and the plates were read with a fluorescence microplate reader at 546/580 nm (excitation/emission). For PBMC proliferation, cells were plated and activated as above but incubated for only 16 h prior to addition of Alamar Blue. Plates were read after 6 h.
SMILES,outcome,AC50
O=C(Cl)C(F)(F)C(F)(F)C(F)(F)C(F)(F)C(F)(F)C(F)(F)F,inactive,–
CN(C(=O)C(F)(F)C(F)(F)C(F)(F)F)[Si](C)(C)C,inactive,–
NC(=O)C(F)(F)C(F)(F)C(F)(F)C(F)F,inactive,–
O=C(O)CCC(F)(F)C(F)(F)C(F)(F)C(F)(F)C(F)(F)C(F)(F)C(F)(F)F,inactive,–
C=CC(=O)OCC(F)(F)C(F)(F)C(F)(F)COC(=O)C=C,–,35 µM (active) and 40 µM (active)
O=C(F)C1(F)C(F)(F)C(F)(F)C(F)(F)C(F)(F)C1(F)F,inactive,–
CO[Si](C)(CCC(F)(F)C(F)(F)C(F)(F)C(F)(F)C(F)(F)C(F)(F)F)OC,inactive,–
OCC(F)(F)C(F)(F)C(F)(F)C(F)(F)C(F)(F)C(F)(F)CO,inactive,–
OCCCC(F)(F)C(F)(F)C(F)(F)C(F)(F)C(F)(F)C(F)(F)C(F)(F)C(F)(F)F,–,18 µM (active) and 17.8 µM (active)
NCC(F)(F)C(F)(F)C(F)(F)C(F)(F)C(F)(F)C(F)(F)C(F)(F)C(F)(F)F,inactive,–
C=CC(=O)OCCC(F)(F)C(F)(F)C(F)(F)C(F)(F)F,inactive,–
NC(=O)C(F)(F)C(F)(F)C(F)(F)C(F)(F)C(N)=O,inactive,–
OCC(O)CC(F)(F)C(F)(F)C(F)(F)C(F)(F)C(F)(F)C(F)(F)C(F)(F)C(F)(F)F (stereo not given),inactive,–
NC(=O)C(F)(F)C(F)(F)C(F)(F)C(F)(F)C(F)(F)C(F)(F)C(F)(F)F,inactive,–
O=C(O)C(F)(F)OC(F)(F)C(F)(F)OC(F)(F)C(F)(F)OC(F)(F)F,inactive,–
CCN(CCO)S(=O)(=O)C(F)(F)C(F)(F)C(F)(F)C(F)(F)C(F)(F)C(F)(F)C(F)(F)C(F)(F)F,inactive,39 µM (active)
C=CC(=O)OCC(F)(F)C(F)(F)C(F)(F)C(F)(F)C(F)(F)C(F)(F)C(F)(F)C(F)F,inactive,–
NS(=O)(=O)C(F)(F)C(F)(F)C(F)(F)C(F)(F)C(F)(F)C(F)(F)F,inactive,–
CNS(=O)(=O)C(F)(F)C(F)(F)C(F)(F)C(F)(F)C(F)(F)C(F)(F)C(F)(F)C(F)(F)F,inactive,16.3 µM (active)

SMILES,outcome,AC50
O=C(Cl)C(F)(F)C(F)(F)C(F)(F)C(F)(F)C(F)(F)C(F)(F)C(F)(F)F,inactive,–
OCC(F)(F)C(F)(F)C(F)(F)C(F)(F)C(F)(F)C(F)(F)C(F)(F)C(F)(F)CO,–,51.5 µM (active) and 54.6 µM (active)
COC(F)(C(F)F)C(F)(F)F (stereo not given),inactive,–
NC(=O)C(F)(F)C(F)(F)C(F)(F)F,inactive,–
O=C(O)C(F)(F)C(F)(F)C(F)(F)OC(F)(F)F,inactive,–
O=S(=O)(O)CCC(F)(F)C(F)(F)C(F)(F)C(F)(F)F,inactive,–
O=C(O)CCC(F)(F)C(F)(F)C(F)(F)F,inactive,–
CCOC(=O)CC(=O)C(F)(F)C(F)(F)F,inactive,–
C[Si](Cl)(Cl)CCC(F)(F)C(F)(F)C(F)(F)C(F)(F)C(F)(F)C(F)(F)F,inactive,–
FC(F)(F)C(F)(F)C(F)(F)C(F)(F)C(F)(F)C(F)(F)CC[Si](Cl)(Cl)Cl,inactive,–
O=S(=O)(Cl)C(F)(F)C(F)(F)C(F)(F)C(F)(F)C(F)(F)C(F)(F)C(F)(F)C(F)(F)F,inactive,–
NC(O)(C(F)(F)F)C(F)(F)F,inactive,–
FC(F)(F)C(F)(F)C(F)(F)C(F)(F)C(F)(F)C(F)(F)C(F)(F)CCI,inactive,–
O=S(=O)(OCC(F)(F)F)C(F)(F)C(F)(F)C(F)(F)C(F)(F)F,inactive,–
NCC(F)(F)C(F)(F)C(F)(F)C(F)(F)C(F)(F)C(F)(F)F,inactive,–
O=S(=O)(O)CCC(F)(F)C(F)(F)C(F)(F)C(F)(F)C(F)(F)C(F)(F)C(F)(F)C(F)(F)F,inactive,–
FC(F)(F)C(F)(F)C(F)(F)CC1CO1 (stereo not given),inactive,–
OCC(O)CC(F)(F)C(F)(F)C(F)(F)C(F)(F)F (stereo not given),inactive,–
OC(O)C(F)(F)C(F)(F)F,inactive,–
